Here are results for 7 compounds from PubChem BioAssay.

Active and inactive are the calls of the source.

Experiment [1] in a line: optical density shifts of acrAB sulA E. coli – strain DRC41, OD650, 48 h, E. coli filamentation inducer project, primary screen (AID 1152).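 Note: E. coli MC1000 strain DRC41 lacking acrAB efflux pump and sulA.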 The note with it: higher = more signal, called active from +8 up or from −8 down.
A short description of experiment [2]: probe aLefty1 binding on compound microarray – biochemical, small-molecule microarray, 635/667 nm fluorescence, primary screen (AID 1153).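 Note: score merges spot fluorescence with signal-to-noise ratio from the scanned slide images.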 The note with it: higher = more signal.
The nature of experiment [3]: plasmodial surface anion channel blockers, osmotic lysis – cell-based, P. falciparum Indochina, OD700, 1 h, primary screen (AID 1154). As to conditions: P. falciparum Indochina infected RBC osmotic lysis, higher = more signal, called active from +8 up or from −8 down.
A short description of experiment [4]: plasmodial surface anion channel blockers, osmotic lysis – cell-based, P. falciparum Indochina, OD700, 2 h, primary screen (AID 1155).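 Note: lysis reports solute entry through the parasite surface anion channel PSAC.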 As to conditions: P. falciparum Indochina infected erythrocytes, higher = more signal, called active from +8 up or from −8 down.
Experiment [5] in a line: changes in parasitized red cell lysis, either direction – P. falciparum Indochina, OD700, 3 h, PSAC antagonist project, primary screen (AID 1156). The note with it: P. falciparum-infected erythrocytes, osmotic lysis, higher = more signal, called active from +8 up or from −8 down.
The nature of experiment [6]: plasmodial surface anion channel blockers, osmotic lysis – cell-based, P. falciparum Indochina, OD700, 18 h, primary screen (AID 1157). The note with it: P. falciparum Indochina infected erythrocytes, osmotic lysis OD700, 18 h; higher = more signal, called active from +8 up or from −8 down.
The nature of experiment [7]: S6 kinase pathway phospho-S6 level changes – cell-based, A549, cytoblot, luminescence, serum-stimulated, primary screen (AID 1158).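 Note: serum-stimulated A549 lung adenocarcinoma cells; signal is phosphorylated S6 detected by cytoblot immunostaining with HRP secondary.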 As to conditions: 5 h, higher = more signal.
Experiment [8] deals with NADPH oxidase 2 (Homo sapiens) (UniProt P04839). Put plainly: compounds shifting NOX2 Amplex Red fluorescence – cell-based, HEK293-NOX2, PMA-stimulated, NOX inhibitor project, primary screen (AID 1159). Note: test concentration not given here. The note with it: 45 min, higher = more signal, called active from +8 up or from −8 down.
Chain of NADPH oxidase 2 (Homo sapiens) (P04839 whole entry, looked up): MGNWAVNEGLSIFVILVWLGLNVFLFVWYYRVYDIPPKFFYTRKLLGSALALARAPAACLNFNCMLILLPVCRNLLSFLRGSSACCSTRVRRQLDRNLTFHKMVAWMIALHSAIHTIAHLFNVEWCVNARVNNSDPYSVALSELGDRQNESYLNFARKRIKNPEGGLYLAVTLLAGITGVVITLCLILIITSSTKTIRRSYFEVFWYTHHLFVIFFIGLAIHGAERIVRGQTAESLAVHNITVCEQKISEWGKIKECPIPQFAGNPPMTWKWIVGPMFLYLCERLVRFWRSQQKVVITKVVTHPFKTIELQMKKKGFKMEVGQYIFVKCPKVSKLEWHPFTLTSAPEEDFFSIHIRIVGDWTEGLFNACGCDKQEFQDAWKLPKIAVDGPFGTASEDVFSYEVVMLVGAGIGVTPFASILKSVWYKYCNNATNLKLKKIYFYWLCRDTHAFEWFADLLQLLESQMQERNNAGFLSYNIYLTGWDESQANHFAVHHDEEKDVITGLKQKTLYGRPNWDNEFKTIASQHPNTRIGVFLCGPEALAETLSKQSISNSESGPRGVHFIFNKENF
Experiment [9] deals with NADPH oxidase 4 (Homo sapiens) (UniProt Q9NPH5). As to the kind of experiment: compounds shifting NOX4 Amplex Red fluorescence – cell-based, HEK293-NOX4, tetracycline-induced, NOX inhibitor project, primary screen (AID 1160). As to conditions: HEK293-NOX4, Amplex Red H2O2 fluorescence, 45 min; higher = more signal, called active from +8 up or from −8 down.
Chain of NADPH oxidase 4 (Homo sapiens) (Q9NPH5 whole entry, looked up): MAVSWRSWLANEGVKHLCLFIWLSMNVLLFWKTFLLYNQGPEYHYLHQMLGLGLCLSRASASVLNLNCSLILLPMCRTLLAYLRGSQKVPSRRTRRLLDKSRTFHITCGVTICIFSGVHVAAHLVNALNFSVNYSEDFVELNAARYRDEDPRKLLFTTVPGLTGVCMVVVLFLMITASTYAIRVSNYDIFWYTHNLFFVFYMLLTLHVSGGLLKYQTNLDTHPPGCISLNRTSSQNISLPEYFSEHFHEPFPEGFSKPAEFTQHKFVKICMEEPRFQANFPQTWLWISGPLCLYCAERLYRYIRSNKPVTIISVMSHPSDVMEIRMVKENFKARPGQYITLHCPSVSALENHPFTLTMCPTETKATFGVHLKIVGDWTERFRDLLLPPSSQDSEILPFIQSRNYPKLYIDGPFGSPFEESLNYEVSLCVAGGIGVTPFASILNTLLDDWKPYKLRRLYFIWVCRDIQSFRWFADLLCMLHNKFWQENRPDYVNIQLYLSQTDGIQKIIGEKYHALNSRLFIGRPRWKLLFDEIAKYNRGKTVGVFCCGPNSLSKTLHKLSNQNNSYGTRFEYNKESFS
Experiment [10] concerns the target NADPH oxidase 5 (Homo sapiens) (UniProt Q96PH1). Put plainly: compounds shifting NOX5 Amplex Red fluorescence – cell-based, HEK293-NOX5, NOX inhibitor project, primary screen (AID 1161). As to conditions: HEK293-NOX5, ionomycin, 45 min, higher = more signal.
A short description of experiment [11]: compound effects on lung adenocarcinoma cell viability – A549, calcein-AM fluorescence, 48 h, basal, profiling panel (AID 1162). Note: test concentration not given here. As to conditions: higher = more signal.
Experiment [12] is described as follows: compound effects on differentiated 3T3-L1 adipocyte viability – cell-based, 3T3-L1 adipocytes, calcein-AM fluorescence, 48 h, basal, profiling panel (AID 1163). Note: test concentration not given here. The note with it: 3T3-L1 adipocytes viability, higher = more signal.
Experiment [13] in a line: compound effects on hepatocellular carcinoma cell viability – HepG2, calcein-AM fluorescence, 48 h, basal, profiling panel (AID 1164). Note: test concentration not given here. The note with it: higher = more signal.
Experiment [14] in a line: compound effects on multiple myeloma cell viability – MM1S, calcein-AM fluorescence, 48 h, basal, profiling panel (AID 1165).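 Note: viability of MM1S multiple myeloma cells under basal unstimulated conditions; test concentration not given here.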 The note with it: higher = more signal.
Experiment [15] can be described thus: calcein-AM signal in unstimulated myeloma cells – cell-based, calcein-AM fluorescence, 48 h, PK04 Diversity Set, profiling panel (AID 1166).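 Note: cells grown under basal conditions without added stimulus; test concentration not given here.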 As to conditions: RPMI8226 myeloma viability, higher = more signal.
Experiment [16] is described as follows: JC-1 mitochondrial signal, unstimulated HepG2 cells – cell-based, JC-1 fluorescence, 24 h, 100 nL compound, profiling panel (AID 1167). Note: test concentration not given here. The note with it: HepG2 mitochondrial potential, higher = more signal.
Experiment [17] is described as follows: JC-1 mitochondrial signal, unstimulated adipocytes – cell-based, JC-1 fluorescence, 3T3-L1 adipocytes, 24 h, 100 nL compound, profiling panel (AID 1168). Note: test concentration not given here. The note with it: JC-1 mitochondrial fluorescence, higher = more signal, called active from +8 up or from −8 down.
The nature of experiment [18]: JC-1 mitochondrial signal, unstimulated myeloma cells – cell-based, JC-1 fluorescence, RPMI8226, 24 h, 100 nL compound, profiling panel (AID 1169). Note: test concentration not given here. As to conditions: JC-1 mitochondrial potential fluorescence, higher = more signal.
Experiment [19] is described as follows: JC-1 mitochondrial signal, unstimulated MM1S myeloma – cell-based, JC-1 fluorescence, 24 h, 100 nL compound, profiling panel (AID 1170). Note: test concentration not given here. As to conditions: MM1S mitochondrial potential, higher = more signal.
Experiment [20] is described as follows: resazurin metabolic signal in A549 cells – cell-based, resazurin fluorescence, 24 h, PK04 Diversity Set, profiling panel (AID 1171). Note: test concentration not given here. As to conditions: A549 viability, higher = more signal, called active from +8 up or from −8 down.

Chain of NADPH oxidase 5 (Homo sapiens) (Q96PH1 whole entry, looked up): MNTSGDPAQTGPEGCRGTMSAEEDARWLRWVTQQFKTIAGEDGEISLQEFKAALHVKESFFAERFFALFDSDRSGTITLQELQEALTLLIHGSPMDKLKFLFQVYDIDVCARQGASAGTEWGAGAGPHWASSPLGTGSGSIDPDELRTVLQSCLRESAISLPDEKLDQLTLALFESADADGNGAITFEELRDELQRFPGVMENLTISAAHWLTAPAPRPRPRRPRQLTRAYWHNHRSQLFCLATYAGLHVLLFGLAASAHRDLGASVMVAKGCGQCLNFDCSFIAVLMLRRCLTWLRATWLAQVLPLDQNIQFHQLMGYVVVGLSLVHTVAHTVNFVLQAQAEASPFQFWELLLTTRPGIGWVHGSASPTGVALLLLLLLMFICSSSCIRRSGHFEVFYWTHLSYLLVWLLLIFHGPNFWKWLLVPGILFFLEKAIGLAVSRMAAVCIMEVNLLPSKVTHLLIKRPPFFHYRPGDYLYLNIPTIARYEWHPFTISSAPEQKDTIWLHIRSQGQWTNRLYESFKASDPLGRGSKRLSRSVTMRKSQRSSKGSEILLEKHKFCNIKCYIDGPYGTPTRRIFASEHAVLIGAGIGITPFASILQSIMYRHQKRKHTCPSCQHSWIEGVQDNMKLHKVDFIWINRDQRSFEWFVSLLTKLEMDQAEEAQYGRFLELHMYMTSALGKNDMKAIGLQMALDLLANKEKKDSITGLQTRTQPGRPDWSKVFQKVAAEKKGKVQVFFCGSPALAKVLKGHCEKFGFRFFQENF

In the case of `NC(=O)[C@H]1[C@@H]2C(=O)O[C@@H](c3ccccc3)[C@@H](c3ccccc3)N2[C@@H](c2ccc(O)cc2)[C@]12C(=O)Nc1ccccc12`, the z-score in experiment [1] is -0.261 (inactive); in experiment [3], 3.33 (inactive); in experiment [4], 1.23 (inactive); in [5] it was 0.217 (inactive); in experiment [6], 0.515 (inactive); in experiment [7] it was -0.471. Moreover, the z-score in experiment [8] is -0.741 (inactive); in experiment [9] it was -0.988 (inactive); in experiment [10], 0.572; in [11], -0.265; in experiment [12], -0.712; in experiment [13] it was 0.872. Further, the z-score was 0.519 in experiment [14]; -0.544 in experiment [15]; -0.288 in experiment [16]; -0.243 (inactive) in [17]; -0.309 in experiment [18]; -0.371 in experiment [19]. The z-score in experiment [20] is -0.189 (inactive). This compound came in with a composite z-score in [2] of -0.18.

Turning to `CS(=O)(=O)CCOC(=O)C1=CC(CCCO)=CC(C2CC2)N(Cc2cccc(OC(F)(F)F)c2)C=C1C(=O)OCCS(C)(=O)=O` (stereo not given), the z-score was -1.07 (inactive) in experiment [1]; 2.65 (inactive) in experiment [3]; 0.404 (inactive) in experiment [4]; -0.352 (inactive) in experiment [5]; 0.675 (inactive) in experiment [6]; -0.662 in experiment [7]. In addition, the z-score in experiment [8] is 0.944 (inactive); in experiment [9], 0.19 (inactive); in [10], -1.29; in experiment [11], 0.78; in [12] it was 0.751; in experiment [13], 0.572. Besides, the z-score was -2.98 in experiment [14]; -1.18 in [15]; 1.92 in experiment [16]; -0.374 (inactive) in [17]; -0.34 in [18]; -0.0798 in experiment [19]. Moreover, the z-score in [20] is 0.538 (inactive). The compound also registered a composite z-score in experiment [2] of 0.0392.

With `Cc1ccc(F)cc1S(=O)(=O)N[C@@H]1CCN(Cc2cccc3[nH]ccc23)C1`, the z-score in [1] is -1.41 (inactive); in experiment [3], 1.27 (inactive); in [4] it was 0.137 (inactive); in experiment [5] it was 0.0401 (inactive); in experiment [6], 0.451 (inactive); in experiment [7], -0.453. The z-score in experiment [8] is 0.116 (inactive); in [9] it was -0.746 (inactive); in experiment [10], -0.541; in [11] it was 0.139; in experiment [12] it was -0.658; in [13], -0.415. Further, the z-score in experiment [14] was -1.14; in experiment [15], -0.864; in [16], 0.0617; in experiment [17], -0.65 (inactive); in experiment [18], 0.263; in [19], -0.161. In addition, the z-score in [20] was -0.398 (inactive). For the same compound, the composite z-score in [2] was -0.007.

In the case of `COC(=O)[C@@]1(Cc2ccccc2)[C@H]2c3cc(C(=O)N(C)C)n(CCn4cc([N+](=O)[O-])nc4C)c3C[C@H]2CN1C(=O)c1ccccc1`, the z-score is -0.566 (inactive) in experiment [1]; -0.25 (inactive) in [3]; -0.949 (inactive) in experiment [4]; -0.513 (inactive) in [5]; -0.956 (inactive) in experiment [6]; 1.18 in experiment [7]. Besides, the z-score in experiment [8] is 0.635 (inactive); in [9] it was 1.24 (inactive); in [10], -1.65; in experiment [11], -0.461; in experiment [12], 0.297; in [13], -1.17. Also, the z-score in [14] was 0.506; in [15] it was 0.911; in experiment [16] it was 0.547; in experiment [17], 0.0518 (inactive); in [18] it was -0.0192; in experiment [19], 0.377. For the same compound, in experiment [20], the z-score was -0.0815 (inactive). For the same compound, the composite z-score in experiment [2] is 0.0249.

In the case of `C=CCNC(=O)[C@@H]1[C@H]2C(=O)O[C@H](c3ccccc3)[C@H](c3ccccc3)N2[C@H](c2ccc(O)cc2)[C@@]12C(=O)Nc1ccc(C#CCC(C(=O)OC)C(=O)OC)cc12`, the z-score in experiment [1] was -0.482 (inactive); in experiment [3], 5.99 (inactive); in experiment [4], 0.792 (inactive); in [5], 2.3 (inactive); in experiment [6], 0.319 (inactive); in experiment [7], -0.45. Moreover, the z-score is 1.97 (inactive) in experiment [8]; 0.448 (inactive) in experiment [9]; 1.25 in experiment [10]; -0.399 in experiment [11]; -0.937 in experiment [12]; -0.6 in [13]. The z-score in experiment [14] is -3.31; in experiment [15], -4.52; in [16], -1.76; in [17], -0.271 (inactive); in experiment [18], -1.25; in experiment [19] it was -2.23. Further, the z-score in experiment [20] is -0.395 (inactive). The composite z-score in [2] was -0.0544.

In the case of `Cc1ccc(C(C)CC(O)C2C=CC3C(=O)N(c4ccccc4)C(=O)C3N2Nc2ccc(C#N)cc2)o1` (stereo not given), the z-score in experiment [1] is 0.249 (inactive); in experiment [3], 7.4 (inactive); in experiment [4] it was 0.478 (inactive); in experiment [5], 0.45 (inactive); in [6] it was -0.397 (inactive); in experiment [7] it was 0.729. Also, the z-score in experiment [8] is -2.43 (inactive); in experiment [9], -3.34 (inactive); in experiment [10] it was -2.6; in [11], 0.491; in experiment [12], -0.0968; in experiment [13], 0.459. Moreover, the z-score in experiment [14] is -3.7; in experiment [15] it was -0.355; in [16] it was 0.175; in experiment [17], -0.155 (inactive); in experiment [18] it was -1.05; in experiment [19], -1.2. Besides, the z-score in [20] is -1.17 (inactive). Moreover, the composite z-score in experiment [2] worked out at 0.198.

Turning to `O=C1c2ccccc2[C@](Cc2ccccc2I)(C(=O)NC2CC2)[C@H](c2ccc(CO)cc2)N1Cc1ccccc1C(F)(F)F`, the z-score in experiment [1] is -1.14 (inactive); in experiment [3] it was 8.14 (active); in experiment [4], 0.789 (inactive); in experiment [5] it was 4.29 (inactive); in experiment [6], -0.165 (inactive); in experiment [7], 2.18. Moreover, the z-score in experiment [8] was 0.459 (inactive); in experiment [9] it was -1.34 (inactive); in [10] it was -2.92; in [11] it was 0.319; in experiment [12], 0.865; in experiment [13] it was -0.0085. The z-score in experiment [14] was -0.645; in experiment [15], -2.83; in experiment [16] it was 0.476; in experiment [17], 0.347 (inactive); in experiment [18], -0.761; in experiment [19], -0.154. For the same compound, the z-score in experiment [20] was 0.272 (inactive). In [2], this compound had a composite z-score of -0.0902.
